Results: PubChem BioAssay AID540363 (National Center for Advancing Translational Sciences (NCATS), 2011)
Results filed as inconclusive are left out. The source made the active and inactive calls. Calls come from the whole dose curve; as a rule, active = well fitted cell-killing curve with a large enough effect; inconclusive = small, poorly fitted or top-dose-only effect; inactive = flat fitted curve, though single readings scatter.

experiment: PC3M Cytotoxicity Assay for Compounds that Inhibit the Perinuclear Compartment: Chemistry Optimization Followup; conditions: PC3M-GFP viability, ATPLite luminescence, 24 h; series mostly up to 46.1 µM
Description: The perinucleolar compartment (PNC) is a non-membrane-bound nuclear subdomain that is associated with but structurally distinct from the nucleolus. The PNC is a heritable trait, in which the number of PNCs per cell in daughter cells often mimics that of their mother cells. The PNC is heterogeneous in shape, is stable through interphase, disassembles during mitosis, and reassembles in early G1. The PNC is concentrated with newly synthesized RNA polymerase III (pol III) RNAs (MRP RNA, RNAse P H1 RNA, hY RNAs[hY1, 2, 5], Alu RNA, and SRP [7SL] RNA) and RNA binding proteins (nucleolin, PTB, CUG-BP, KSRP, Raver1, Raver2, and Rod). […] Extensive in vitro studies have shown that the PNC is unique to tumor cells and preferentially forms in tumor cells derived from solid tissues. Examination of cancer cell lines from various origins and malignant capacities has shown that PNC prevalence correlates with the malignancy of tumors and has the potential to be developed as a pan-cancer prognostic marker. […] Although the PNC is associated with a DNA locus and a handful of components have been identified, much remains to be investigated regarding the structure and function of the PNC and its mechanistic link to cancer. We have previously shown that PNC prevalence reduction is a valid strategy to identify compounds that can be used to study the structure and function of the PNC. It is necessary, however, to create a screening platform that is able to test a large number of compounds in an automated fashion. Here we report the development and robustness of an automated whole-cell phenotypic image-based screening assay that is capable of identifying such compounds. We conducted a followup assay to measure the effect of the lead candidates on cell health by measuring ATP levels (ATPLite). The highly metastatic PC3M-GFP reporter cell line was used in this study. NIH Chemical Genomics Center [NCGC] NIH Molecular Libraries Probe Centers Network [MLPCN] MLPCN Grant: MH082371-01A2 Assay Submitter (PI): Sui Huang, Northwestern University, Feinberg School of Medicine, Cell and Molecular Biology, Chicago, Illinois.
1. Cells at a density of 75-90% confluency in T175 flasks were harvested using 7 ml TrypLE Express cell dissociation reagent. After dissociation (5 minutes room temperature incubation) 10 ml of complete media was added to the TrypLE/cell suspension. The liquid was transferred to a 50 ml Conical tube and cells were pelleted at 1000 RPM for 5 min. Supernatant was removed and cells were resuspended to a final density of 150-200 cells/ul in complete media. 2. Cells were plated in 5 ul volume (2000 cells/well) into 1536 well White solid bottom plates and allowed to recover and adhere at 37 C in a humidified 5% CO2 incubator for 4 hours. 3. After 4 hour incubation, compound libraries (23 nl of […] in columns 5-48) were transferred to the plates in duplicate using a 1536 well pintool. Camptothecin positive control (59 uM final) was added to column 2 and 1:3 dilutions of camptothecin was added to column 3. DMSO negative controls were present in columns 1 and 4. 4. After a 24 hour incubation in the 37 C incubator, all wells were treated with 3 ul of ATPLite reagent using a multidrop combi dispenser (ThermoFisher). Bubbles that formed during dispensing were removed by spinning the plates for 1 minutre at 1500 RPM on a table top centrifuge. 5. Luminescencent signal was detected on a Viewlux CCD based imager (PerkinElmer) with a clear filter and a 30 second integration time. The PC3M cell line stably expressing the PTB-GFP was provided by Sui Huang of Northwestern University. The media and cell culture reagents were purchased from Invitrogen (Carlsbad, CA), ATPLite came from PerkinElmer.

Compound	Potency
N=c1c2c(-c3ccccc3)c(-c3ccccc3)n(CCc3ccccc3)c2ncn1C1CCC(O)CC1 (stereo not given)	17.7 µM (active)
CN(C)CCCn1cnc2c(c(-c3ccccc3)c(-c3ccccc3)n2Cc2ccccc2)c1=N	25 µM (active)
N=c1c2c(-c3ccccc3)c(-c3ccccc3)n(CCc3ccccc3)c2ncn1CC1CCCO1 (stereo not given)	11.2 µM (active)
CN(C)CCCn1cnc2c(c(-c3ccccc3)c(-c3ccccc3)n2CCc2ccccc2)c1=N	22.3 µM (active)
CCOC(CCCn1cnc2c(c(-c3ccccc3)c(-c3ccccc3)n2CCc2ccccc2)c1=N)OCC	22.3 µM (active)
C[C@H]([C@@H](O)c1ccccc1)n1cnc2c(c(-c3ccccc3)c(-c3ccccc3)n2Cc2ccccc2)c1=N	15.8 µM (active)
N=c1c2c(-c3ccccc3)c(-c3ccccc3)n(Cc3ccccc3)c2ncn1CC1CCCO1 (stereo not given)	19.9 µM (active)
COC(Cn1cnc2c(c(-c3ccccc3)c(-c3ccccc3)n2CCc2ccccc2)c1=N)OC	17.7 µM (active)
N=c1c2c(-c3ccccc3)c(-c3ccccc3)n(CCc3ccccc3)c2ncn1CCCCCO	17.7 µM (active)
COc1ccc(Cn2c(-c3ccccc3)c(-c3ccccc3)c3c(=N)n(CCCCO)cnc32)cc1	12.5 µM (active)
COc1ccc(Cn2c(-c3ccccc3)c(-c3ccccc3)c3c(=N)n(CCCCCO)cnc32)cc1	15.8 µM (active)
CN(C)CCn1cnc2c(c(-c3ccccc3)c(-c3ccccc3)n2Cc2ccccc2)c1=N	17.7 µM (active)
COc1ccc(Cn2c(NC=N[C@H](C)[C@@H](O)c3ccccc3)c(C#N)c(-c3ccccc3)c2-c2ccccc2)cc1	19.6 µM (active)
N=c1c2c(-c3ccccc3)c(-c3ccccc3)n(CCc3ccccc3)c2ncn1[C@H](CO)Cc1ccccc1	19.9 µM (active)
N=c1c2c(-c3ccccc3)c(-c3ccccc3)n(CCc3ccccc3)c2ncn1CCCO	15.6 µM (active)
COCCn1cnc2c(c(-c3ccccc3)c(-c3ccccc3)n2CCc2ccccc2)c1=N	15.8 µM (active)
COCCn1cnc2c(c(-c3ccccc3)c(-c3ccccc3)n2Cc2ccc(OC)cc2)c1=N	17.7 µM (active)
CN(C)CCn1cnc2c(c(-c3ccccc3)c(-c3ccccc3)n2CCc2ccccc2)c1=N	15.8 µM (active)
COc1ccc(Cn2c(-c3ccccc3)c(-c3ccccc3)c3c(=N)n(CC4CCCO4)cnc32)cc1 (stereo not given)	19.9 µM (active)
CN(C(=O)c1cccs1)c1cccnc1	inactive
